Data on ten compounds can be found in PubChem BioAssay (NCI).

Test systems include NCI-H23 lung; NCI-H226 lung; HOP-62 NSCLC; NCI-H460 lung; HOP-92 NSCLC; NCI-H522 lung; A549/ATCC NSCLC; 786-0 renal; COLO 205 colon; DU-145 prostate; K-562 leukemia; MALME-3M melanoma; MDA-MB-231 breast; RXF 393 renal; SF-268 CNS; SF-295 CNS; SF-539 CNS; UACC-257 melanoma; M14 melanoma.
Common to all, as to test: NCI-60 one-dose screen, 48 h (100 = growth as untreated, 0 = no growth, -100 = all killed)
Common to all, as to settings: 10 µM

Compounds without any hit were thinned out: in the full panel of roughly 83,000, 20% have a hit.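 Note: values are percent growth. 100 is the growth of untreated cells, values between 100 and 0 indicate rising inhibition; between -100 and 0 indicates cell death.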 A number with no mark means an inactive call. Calls of active or inactive are those of the source. Rule for the calls: active = growth percent below 10; inactive = the rest.

As for `NC(CSC(c1ccccc1)(c1ccccc1)c1cccc2ccccc12)C(=O)O` (stereo not given), the growth is 94.2% with NCI-H23 lung; 96.6% with NCI-H226 lung; 104% in the test on HOP-62 NSCLC; 98.8% in the test with NCI-H460 lung; 81.6% in the test with HOP-92 NSCLC; 104% in the test on NCI-H522 lung. Moreover, the growth in the test on A549/ATCC NSCLC is 92.7%; in the test with 786-0 renal, 98.2%; with COLO 205 colon it was 108%; with DU-145 prostate, 106%; in the test with K-562 leukemia, 103%; in the test on MALME-3M melanoma, 112%. Further, the growth is 96.1% in the test with MDA-MB-231 breast; 94.2% in the test on RXF 393 renal; 85% in the test with SF-268 CNS; 91.1% with SF-295 CNS; 94.5% with SF-539 CNS; 103% in the test on UACC-257 melanoma. In the test with M14 melanoma, the growth was 108%.
Regarding `CN(C)CCOc1ccc(-c2nc3sccn3c2-c2ccnc(S(C)(=O)=O)n2)cc1`, the growth in the test on NCI-H23 lung was 103%; in the test on NCI-H226 lung, 102%; in the test on HOP-62 NSCLC, 87.5%; with NCI-H460 lung, 103%; in the test on HOP-92 NSCLC it was 57%; in the test with NCI-H522 lung, 106%. Besides, the growth in the test with A549/ATCC NSCLC was 95%; with 786-0 renal, 105%; in the test with COLO 205 colon it was 114%; in the test on DU-145 prostate it was 112%; with K-562 leukemia, 102%; in the test on MALME-3M melanoma, 112%. Moreover, the growth in the test on MDA-MB-231 breast was 110%; in the test with RXF 393 renal, 113%; with SF-268 CNS it was 117%; in the test with SF-295 CNS, 103%; with SF-539 CNS it was 102%; in the test with UACC-257 melanoma, 101%. Further, in the test on M14 melanoma, the growth is 112%.
For the compound `O=C(CSc1nnc(-c2ccc(Cl)cc2)o1)Nc1ccc(C(=O)/C=C/c2ccc(Cl)cc2)cc1`, the growth in the test on NCI-H23 lung is 87.7%; in the test on NCI-H226 lung, 93.3%; with HOP-62 NSCLC, 95.8%; with NCI-H460 lung, 98.2%; in the test on HOP-92 NSCLC it was 106%; with NCI-H522 lung it was 86.8%. Moreover, the growth is 95.6% with A549/ATCC NSCLC; 99.9% in the test with 786-0 renal; 117% with COLO 205 colon; 103% with DU-145 prostate; 93.4% with K-562 leukemia; 114% in the test on MALME-3M melanoma. Also, the growth was 104% in the test with MDA-MB-231 breast; 99.1% in the test with RXF 393 renal; 99.7% with SF-268 CNS; 101% in the test with SF-295 CNS; 117% with SF-539 CNS; 98.7% in the test with UACC-257 melanoma. Further, the growth in the test with M14 melanoma was 104%.
Consider `CC(=O)OC/C=C(/C)C[P+](c1ccccc1)(c1ccccc1)c1ccccc1`, for which the growth with NCI-H23 lung is 80.1%; with NCI-H226 lung it was 66%; in the test with HOP-62 NSCLC, 65.6%; in the test on NCI-H460 lung it was 40.3%; in the test on HOP-92 NSCLC it was 64.3%; in the test with NCI-H522 lung, 74.6%. The growth with A549/ATCC NSCLC was 64.6%; in the test on 786-0 renal, 74.5%; with COLO 205 colon, 48.3%; with DU-145 prostate, 58.3%; with K-562 leukemia it was 28.4%; with MALME-3M melanoma, 61.7%. The growth in the test on MDA-MB-231 breast is 75.2%; with RXF 393 renal it was 98%; in the test on SF-268 CNS, 76.7%; in the test on SF-295 CNS, 41.6%; with SF-539 CNS, 64.2%; in the test on UACC-257 melanoma it was 69.7%. Moreover, the growth in the test on M14 melanoma was 46.6%.
For the compound `COc1cc(/C=C2\CCCC3=C2NC(N)=NC3c2cc(OC)c(OC)c(OC)c2)cc(OC)c1OC` (stereo not given), the growth was 11.6% with NCI-H23 lung; -61% (active) in the test with NCI-H226 lung; 17.8% in the test on HOP-62 NSCLC; -42.6% (active) in the test on NCI-H460 lung; -1% (active) with HOP-92 NSCLC; -38% (active) in the test with NCI-H522 lung. The growth in the test on A549/ATCC NSCLC is -28.4% (active); with 786-0 renal it was -20.1% (active); in the test on COLO 205 colon it was -0.149% (active); in the test on DU-145 prostate it was -9.85% (active); in the test with K-562 leukemia, 6.43% (active); in the test with MALME-3M melanoma, -42.5% (active). The growth in the test with MDA-MB-231 breast was 28.9%; with RXF 393 renal, -88% (active); with SF-268 CNS, 15.1%; in the test with SF-295 CNS it was -35.3% (active); in the test on SF-539 CNS, 25.9%; in the test on UACC-257 melanoma, -31.1% (active). Besides, in the test with M14 melanoma, the growth is -36.1% (active).
For `CC[C@H]1OC(=O)[C@H](C)[C@@H](O[C@H]2C[C@@](C)(OC)[C@@H](O)[C@H](C)O2)[C@H](C)[C@@H](O[C@@H]2O[C@H](C)C[C@H](N(C)C)[C@H]2O)[C@](C)(OC)C/C(C)=C2/O[C@@]1(C)C=C2C`, the growth in the test with NCI-H23 lung is 83.9%; in the test with NCI-H226 lung, 84.6%; with HOP-62 NSCLC, 77.9%; with NCI-H460 lung it was -49.6% (active); in the test with HOP-92 NSCLC, 36.3%; in the test with NCI-H522 lung it was 44.4%. Further, the growth with A549/ATCC NSCLC is 61.9%; in the test on 786-0 renal, 72%; in the test with COLO 205 colon, -47.3% (active); in the test with DU-145 prostate, 76.9%; with K-562 leukemia, -19.6% (active); with MALME-3M melanoma, -80% (active). In addition, the growth was -44.2% (active) in the test with MDA-MB-231 breast; 21.3% with RXF 393 renal; 64.1% in the test with SF-268 CNS; 95.5% in the test with SF-295 CNS; 64.7% in the test with SF-539 CNS; 17.7% in the test with UACC-257 melanoma. Further, the growth in the test with M14 melanoma is -75.1% (active).
Consider `COc1ccc(-c2onc(N)c2-c2cc(OC)c3c(c2)OCO3)cc1`, for which the growth was 44% in the test with NCI-H23 lung; 77% in the test on NCI-H226 lung; 29.4% in the test with HOP-62 NSCLC; 14.9% with NCI-H460 lung; 63.9% with HOP-92 NSCLC; 9.81% (active) in the test with NCI-H522 lung. Further, the growth was 32.2% with A549/ATCC NSCLC; 47.2% in the test on 786-0 renal; 12.4% with COLO 205 colon; 29.3% in the test with DU-145 prostate; 13% in the test with K-562 leukemia; 29.5% in the test with MALME-3M melanoma. Besides, the growth was 56.7% with MDA-MB-231 breast; 24.8% with RXF 393 renal; 50.1% in the test on SF-268 CNS; 14.3% with SF-295 CNS; 20.1% with SF-539 CNS; 47.5% with UACC-257 melanoma. For the same compound, the growth with M14 melanoma is -0.971% (active).
Turning to `O=[N+]([O-])c1ccc2ncccc2c1Cl`, the growth in the test on NCI-H23 lung is 86.7%; in the test on NCI-H226 lung it was 109%; in the test on HOP-62 NSCLC it was 44.5%; in the test on NCI-H460 lung, 93.1%; with HOP-92 NSCLC it was 99%; in the test with NCI-H522 lung it was 41.3%. The growth was 99.9% in the test on A549/ATCC NSCLC; 63.5% in the test on 786-0 renal; -69.2% (active) with COLO 205 colon; -26% (active) in the test with DU-145 prostate; 12.1% in the test on K-562 leukemia; 69% in the test with MALME-3M melanoma. Moreover, the growth in the test with MDA-MB-231 breast was 21.2%; in the test with RXF 393 renal, 91.2%; with SF-268 CNS, 38.9%; in the test on SF-295 CNS it was -0.464% (active); in the test on SF-539 CNS it was 12.9%; in the test with UACC-257 melanoma it was 62.2%. Also, the growth with M14 melanoma was 49.5%.
In the case of `O=C(CC(CC(=O)c1ccccc1)c1ccccc1O)c1ccccc1`, the growth in the test with NCI-H23 lung was 92.8%; in the test with NCI-H226 lung, 87.8%; with HOP-62 NSCLC it was 85.8%; in the test on NCI-H460 lung, 93%; in the test with HOP-92 NSCLC, 88.9%; in the test with NCI-H522 lung it was 89.3%. Further, the growth in the test on A549/ATCC NSCLC was 93%; with 786-0 renal it was 96.5%; in the test on COLO 205 colon, 106%; with DU-145 prostate, 103%; with K-562 leukemia it was 89.4%; in the test with MALME-3M melanoma, 91.8%. Besides, the growth was 90.4% in the test on MDA-MB-231 breast; 107% with RXF 393 renal; 89.8% with SF-268 CNS; 99.9% with SF-295 CNS; 99.1% with SF-539 CNS; 98.4% in the test with UACC-257 melanoma. In addition, in the test on M14 melanoma, the growth was 92.8%.
Turning to `CCCCCCCCCCOC(c1ccccc1)c1ccccc1`, the growth was 83% in the test on NCI-H23 lung; 85.5% in the test with NCI-H226 lung; 87.8% in the test with HOP-62 NSCLC; 101% in the test with NCI-H460 lung; 103% with HOP-92 NSCLC; 75.8% with NCI-H522 lung. Besides, the growth is 83.6% with A549/ATCC NSCLC; 98% in the test with 786-0 renal; 104% in the test with COLO 205 colon; 105% in the test on DU-145 prostate; 85.6% with K-562 leukemia; 95.7% in the test with MALME-3M melanoma. The growth in the test on MDA-MB-231 breast is 88.4%; in the test on RXF 393 renal, 94.2%; in the test on SF-268 CNS it was 94.2%; with SF-295 CNS, 89.6%; in the test on SF-539 CNS, 102%; with UACC-257 melanoma, 102%. In the test on M14 melanoma, the growth was 90.9%.
